Measured values: PubChem BioAssay AID1159580 (chemical genetic matrix, 2015)
Screen size: about 5,500 compounds; about 2,000 (36%) were called active. Not shown: some 18% with an inconclusive outcome. No stated cut-off is given here; in the data, active means normalized growth mostly below about 0.91 (no sharp cut-off); inconclusive means no clear call, values can overlap the other calls; inactive means mostly above about 0.92. The list shows a part of the results.

Experiment: chemical genetic growth profiling, strain panel (AID 1159580);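 further: tested at 20 µM; growth read once vehicle control cultures reached saturation at 30 °C; 1 = growth at the plate median or of vehicle wells; lower values mean less growth of the strain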
Conditions: growth OD

Measured: normalized growth

O=c1cc[nH]c(=S)[nH]1
inactive: S. cerevisiae deletion strains, locus YJR075W, strain HOC1, hits give low values 1.03 | S. cerevisiae deletion strains, locus YKL009W, strain mrt4, hits give low values 1.04 | S. cerevisiae deletion strains, locus YKL068W, hits give low values 1 | S. cerevisiae deletion strains, locus YKL085W, strain MDH1 (second series), hits give low values 1.01 | S. cerevisiae deletion strains, locus YKL085W, strain MDH1, hits give low values 1.01 | S. cerevisiae deletion strains, locus YKL160W, strain elf1, hits give low values 1.06 | S. cerevisiae deletion strains, locus YKL190W, strain CNB1, hits give low values 1.02 | S. cerevisiae deletion strains, locus YKR001C, strain vps1, hits give low values 1.05 | S. cerevisiae deletion strains, locus YKR026C, strain gcn3, hits give low values 1.01 | S. cerevisiae deletion strains, locus YKR091W, strain srl3, hits give low values 1 | S. cerevisiae deletion strains, locus YLL001W, strain dnm1, hits give low values 1.04 | S. cerevisiae deletion strains, locus YLL026W, hits give low values 0.999 | S. cerevisiae deletion strains, locus YLL041C, strain sdh2, hits give low values 1.01 | S. cerevisiae deletion strains, locus YLR027C, strain aat2, hits give low values 1.02 | S. cerevisiae deletion strains, locus YLR039C, strain RIC1, hits give low values 1.09 | S. cerevisiae deletion strains, locus YLR058C, strain SHM2, hits give low values 1.02 | S. cerevisiae deletion strains, locus YLR102C, strain apc9, hits give low values 0.992 | S. cerevisiae deletion strains, locus YLR113W, strain HOG1, hits give low values 1.01 | S. cerevisiae deletion strains, locus YLR221C, strain rsa3, hits give low values 1.01 | S. cerevisiae deletion strains, locus YLR258W, strain gsy2, hits give low values 0.989 | S. cerevisiae deletion strains, locus YLR262C, strain YPT6 (second series), hits give low values 1.03 | S. cerevisiae deletion strains, locus YLR262C, strain YPT6, hits give low values 1.08 | S. cerevisiae deletion strains, locus YLR268W, strain sec22, hits give low values 1.05 | S. cerevisiae deletion strains, locus YLR320W, strain mms22, hits give low values 1.06 | S. cerevisiae deletion strains, locus YLR330W, strain CHS5, hits give low values 1.03 | S. cerevisiae deletion strains, locus YLR342W, strain FKS1 (second series), hits give low values 1 | S. cerevisiae deletion strains, locus YLR342W, strain FKS1, hits give low values 1.01 | S. cerevisiae deletion strains, locus YLR357W, strain rsc2, hits give low values 1.04 | S. cerevisiae deletion strains, locus YLR370C, strain arc18, hits give low values 0.997 | S. cerevisiae deletion strains, locus YLR371W, strain rom2, hits give low values 0.996 | S. cerevisiae deletion strains, locus YLR384C, strain iki3, hits give low values 1.01 | S. cerevisiae deletion strains, locus YLR418C, strain cdc73, hits give low values 1.03 | S. cerevisiae deletion strains, locus YML016C, strain PPZ1, hits give low values 1.02 | S. cerevisiae deletion strains, locus YML032C, strain rad52, hits give low values 1.05 | S. cerevisiae deletion strains, locus YML120C, strain ndi1, hits give low values 1.01 | S. cerevisiae deletion strains, locus YML124C, strain tub3, hits give low values 1.01 | S. cerevisiae deletion strains, locus YMR058W, strain fet3, hits give low values 1.01 | S. cerevisiae deletion strains, locus YMR078C, strain ctf18, hits give low values 1.02 | S. cerevisiae deletion strains, locus YMR125W, strain sto1, hits give low values 1.05 | S. cerevisiae deletion strains, locus YMR129W, hits give low values 0.999 | S. cerevisiae deletion strains, locus YMR205C, strain PFK2, hits give low values 1.05 | S. cerevisiae deletion strains, locus YMR223W, strain ubp8, hits give low values 0.992 | S. cerevisiae deletion strains, locus YMR231W, strain pep5, hits give low values 1.01 | S. cerevisiae deletion strains, locus YMR263W, strain SAP30, hits give low values 1.03 | S. cerevisiae deletion strains, locus YMR307W, strain GAS1, hits give low values 1.01 | S. cerevisiae deletion strains, locus YNL067W, strain RPL9B, hits give low values 1.03 | S. cerevisiae deletion strains, locus YNL071W, strain lat1, hits give low values 1.02 | S. cerevisiae deletion strains, locus YNL128W, strain TEP1, hits give low values 1.03 | S. cerevisiae deletion strains, locus YNL153C, strain GIM3, hits give low values 1.03 | S. cerevisiae deletion strains, locus YNL183C, strain NPR1, hits give low values 0.921 | S. cerevisiae deletion strains, locus YNL209W, strain ssb2, hits give low values 1 | S. cerevisiae deletion strains, locus YNL233W, strain BNI4, hits give low values 1.01 | S. cerevisiae deletion strains, locus YNL248C, strain rpa49, hits give low values 1.09 | S. cerevisiae deletion strains, locus YNL250W, strain rad50, hits give low values 1.01 | S. cerevisiae deletion strains, locus YNL271C, strain bni1, hits give low values 1.01 | S. cerevisiae deletion strains, locus YNL298W, strain CLA4, hits give low values 1.02 | S. cerevisiae deletion strains, locus YNL307C, strain MCK1, hits give low values 1.01 | S. cerevisiae deletion strains, locus YNL322C, strain KRE1 (second series), hits give low values 1.02 | S. cerevisiae deletion strains, locus YNL322C, strain KRE1, hits give low values 1.02 | S. cerevisiae deletion strains, locus YNR049C, strain mso1, hits give low values 1 | S. cerevisiae deletion strains, locus YNR052C, strain pop2, hits give low values 1 | S. cerevisiae deletion strains, locus YOL006C, strain TOP1, hits give low values 1.1 | S. cerevisiae deletion strains, locus YOL012C, strain htz1 1.32 | S. cerevisiae deletion strains, locus YOL147C, strain pex11, hits give low values 1.01 | S. cerevisiae deletion strains, locus YOR001W, strain rrp6, hits give low values 0.972 | S. cerevisiae deletion strains, locus YOR061W, strain CKA2, hits give low values 1.02 | S. cerevisiae deletion strains, locus YOR069W, strain VPS5, hits give low values 1.01 | S. cerevisiae deletion strains, locus YOR070C, strain gyp1, hits give low values 0.997 | S. cerevisiae deletion strains, locus YOR080W, strain dia2, hits give low values 1 | S. cerevisiae deletion strains, locus YOR083W, strain WHI5, hits give low values 1.06 | S. cerevisiae deletion strains, locus YOR106W, strain vam3, hits give low values 1.05 | S. cerevisiae deletion strains, locus YOR136W, strain idh2, hits give low values 1.01 | S. cerevisiae deletion strains, locus YOR144C, strain elg1, hits give low values 1.02 | S. cerevisiae deletion strains, locus YOR184W, strain ser1, hits give low values 1.03 | S. cerevisiae deletion strains, locus YOR231W, strain MKK1, hits give low values 1.01 | S. cerevisiae deletion strains, locus YOR265W, strain rbl2, hits give low values 1.02 | S. cerevisiae deletion strains, locus YOR270C, strain vph1, hits give low values 1.04 | S. cerevisiae deletion strains, locus YOR290C, strain snf2, hits give low values 1.04 | S. cerevisiae deletion strains, locus YOR316C, strain cot1, hits give low values 0.998 | S. cerevisiae deletion strains, locus YPL051W, strain arl3, hits give low values 1.05 | S. cerevisiae deletion strains, locus YPL055C, strain LGE1, hits give low values 1.06 | S. cerevisiae deletion strains, locus YPL078C, strain atp4, hits give low values 1.06 | S. cerevisiae deletion strains, locus YPL106C, strain sse1, hits give low values 1 | S. cerevisiae deletion strains, locus YPL240C, strain hsp82, hits give low values 1.01 | S. cerevisiae deletion strains, locus YPL241C, strain CIN2, hits give low values 1.01 | S. cerevisiae deletion strains, locus YPL256C, strain CLN2, hits give low values 1 | S. cerevisiae deletion strains, locus YPR119W, strain clb2, hits give low values 1 | S. cerevisiae deletion strains, locus YPR141C, strain kar3, hits give low values 1.01 | S. cerevisiae deletion strains, locus YPR163C, strain tif3, hits give low values 1.02 | S. cerevisiae deletion strains, locus YPR167C, strain met16, hits give low values 1.02 | S. cerevisiae deletion strains, strain wtn01, hits give low values 1.04 | S. cerevisiae strains, strain wild type, hits give low values 1.03
